# From PubChem BioAssay (EPA / NIEHS)
# Results filed as inconclusive are left out. Activity calls are given as the source filed them. Rule for the calls, unless noted: active = hit-call score of the fitted dose curve at least 0.9, where 1 is the maximum; inactive = score below 0.9.
# Tests used:
# [1] = CCTE_Shafer_MEA_acute_burst_number: CCTE's Neural Acute Assay for Single-Electrode Bursts, Shafer Lab (AID 2284013)
# Method in brief: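 Percent change in single-electrode burst number per well, from 40-min recordings taken before and after adding compound (0.03-40 uM) to primary rat cortical neurons on MEA plates at DIV 13 or 15, 37 C.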
# [2] = CCTE_Shafer_MEA_acute_burst_duration_mean: CCTE's Neural Acute Assay for Mean Burst Duration, Shafer Lab (AID 2284014);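 note: hits are decreases in mean burst duration relative to DMSO controls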
# Method in brief: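 Rat cortical cultures, DIV 13/15; 40 min baseline, then 40 min with compound (0.03-40 uM), 37 C. Spikes: 300-5000 Hz band-pass, 8x rms threshold. Read-out: % change in mean single-electrode burst duration, DMSO-referenced, loss direction.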
# [3] = CCTE_Shafer_MEA_acute_per_burst_spike_number_mean: CCTE's Neural Acute Assay for Average Number of Spikes Per Burst, Shafer Lab (AID 2284015);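 note: hits are decreases in mean spikes per burst versus baseline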
# Method in brief: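 We recorded spontaneous network firing of rat cortical neurons for 40 min before and 40 min during exposure to compound at 0.03-40 uM, at 37 C. Spikes were detected adaptively at 8x rms noise, and the change in average spikes per burst was fitted against DMSO.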
# [4] = CCTE_Shafer_MEA_acute_interburst_interval_mean: CCTE's Neural Acute Assay for Mean Interburst Interval, Shafer Lab (AID 2284016);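 note: percent change of mean interburst interval versus each well's own pre-dose baseline; curves fitted for decrease in interburst interval relative to DMSO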
# Method in brief: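 MEA recording of spontaneous network bursting in primary rat cortical cultures; mean interburst interval was compared before and after a 40-min compound exposure (0.03-40 uM) and expressed as percent change, relative to DMSO.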
# [5] = CCTE_Shafer_MEA_acute_burst_percentage_mean: CCTE's Neural Acute Assay for Percentage of Spikes in a Burst, Shafer Lab (AID 2284017);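 for AC50: curve fitted for loss of signal so potency reflects decreased burst percentage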
# Method in brief: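 Compounds were tested at 0.03-40 uM on primary rat cortical neuron networks grown over microelectrodes, with at least three wells per compound. Spontaneous firing was recorded for 40 min before and 40 min after dosing, and the change in burst percentage was computed per well.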
# [6] = CCTE_Shafer_MEA_acute_burst_percentage_std: CCTE's Neural Acute Assay for Standard Deviation of Burst Percentage, Shafer Lab (AID 2284018);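 note: fitted in the negative direction so actives lower burst percentage SD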
# Method in brief: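 Rat primary cortical neurons on 48-well MEAs, DIV 13 or 15, 37 C. 40-min baseline then 40-min recording with compound (0.03-40 uM); well-level SD of per-electrode burst spike percentage, expressed as percent change from baseline.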
# [7] = CCTE_Shafer_MEA_acute_per_network_burst_spike_number_std: CCTE's Neural Acute Assay for Standard Deviation of Number of Spikes in a Network Burst, Shafer Lab (AID 2284020);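 note: fitted for decrease in spike-number SD versus DMSO so actives lower it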
# Method in brief: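 Rat cortical cultures, DIV 13/15, 37 C; 20-min stabilisation, 40-min baseline, compound 0.03-40 uM, 40-min re-record. Spikes detected at 8x rms noise (300-5000 Hz band-pass). Readout: % change from baseline in per-burst spike-number SD.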
# [8] = CCTE_Shafer_MEA_acute_network_burst_percentage: CCTE's Neural Acute Assay for Percentage of Network Bursts, Shafer Lab (AID 2284022);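 note: curves fitted for loss so actives lower network burst percentage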
# Method in brief: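 Rat cortical cultures, DIV 13/15; 20 min equilibration, 40 min baseline, compound 0.03-40 uM, 40 min recording, 37 C. Spikes: 300-5000 Hz band-pass, threshold 8x rms noise. Readout: % change in network-burst spike fraction; loss direction vs DMSO.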
# [9] = CCTE_Shafer_MEA_acute_cross_correlation_area: CCTE's Neural Acute Assay for Area of Cross Correlation, Shafer Lab (AID 2284024);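 note: area under pooled inter-electrode spike cross-correlation near zero lag as percent change from own baseline; curves fitted for loss of cross-correlation area so actives lower synchrony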
# Method in brief: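 Rat cortical cultures, DIV 13/15, MEA; spikes detected at 8x rms noise (300-5000 Hz band-pass). Compound 0.03-40 uM, ≥3 wells each. Readout: % change in pooled inter-electrode cross-correlation area vs own baseline; DMSO negative control.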
# [10] = CCTE_Shafer_MEA_acute_cross_correlation_HWHM: CCTE's Neural Acute Assay for Cross Correlation at Half Width at Half Maximum, Shafer Lab (AID 2284026);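 note: percent change per well from pre-dose baseline in spike cross-correlogram half width; hits are a decrease in cross-correlogram half width relative to DMSO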
# Method in brief: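 Read-out: half width at half maximum of action-potential cross-correlogram, percent change versus pre-treatment baseline, fitted in loss direction against DMSO. Rat cortical cultures, DIV 13 or 15, dosed 0.03-40 uM, 40-min recordings at 37 C.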
# [11] = CCTE_Shafer_MEA_acute_synchrony_index: CCTE's Neural Acute Assay for Synchrony, Shafer Lab (AID 2284027);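 note: network synchrony index of spontaneous spiking in primary rat cortical neurons on MEAs; fitted for loss of signal so actives lower synchrony relative to DMSO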
# Method in brief: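 The synchrony index is taken as percent change per well between a 40 min baseline and a 40 min recording with compound (0.03–40 uM), at 37C. Rat cortical cultures on multiwell MEAs at DIV 13 or 15, spike threshold 8× rms noise.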
# [12] = CCTE_Deisenroth_AIME_384WELL_CTox_Active: Cytotoxicity Assessment (CTOX) in CCTE's 384-well Estrogen Receptor Transactivation Assay with AIME metabolic competence (metabolism positive), Deisenroth Lab (AID 2284037; active = hit-call score of the fitted dose curve at least 0.9, where 1 is the maximum;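 note: chemicals first conditioned 2 h by alginate-bound induced rat liver S9 before cells; activity means signal loss indicating cell death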)
# Method in brief: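 Chemicals pre-incubated 2 hours with alginate-immobilised phenobarbital/beta-naphthoflavone-induced male Sprague Dawley rat liver S9, then conditioned medium applied 24 hour to VM7Luc4E2 cells. Viability by fluorogenic protease substrate; 10-point series 0.002 - 200 uM.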
# [13] = biological target: Estrogen receptor (Homo sapiens) (UniProt P03372); experiment: CCTE_Deisenroth_AIME_384WELL_LUC_Active: CCTE's 384-well Estrogen Receptor Transactivation Assay with AIME metabolic competence (ERTA luciferase; metabolism positive), Deisenroth Lab (AID 2284030; active = hit-call score of the fitted dose curve at least 0.9, where 1 is the maximum)
# Method in brief: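 Readout: bioluminescent luciferase induction in VM7Luc4E2 cells 24 hour after receiving medium from a 2 h rat hepatic S9 (induced, alginate microsphere) metabolism step. Concentrations 0.002 - 200 uM; activity scaled to 17beta-estradiol positive control.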
# [14] = biological target: Estrogen receptor (Homo sapiens) (UniProt P03372); experiment: CCTE_Deisenroth_AIME_384WELL_LUC_Inactive: CCTE's 384-well Estrogen Receptor Transactivation Assay without AIME metabolic competence (ERTA luciferase; metabolism negative), Deisenroth Lab (AID 2284038; active = hit-call score of the fitted dose curve at least 0.9, where 1 is the maximum;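 note: hits raise estrogen receptor luciferase signal so potencies reflect agonists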)
# Method in brief: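 VM7Luc4E2 ER transactivation, luciferase bioluminescence after 24 h, using medium pre-incubated 2 h with S9-free alginate microspheres. Concentrations 0.002–200 uM; gain of signal fitted relative to 17beta-estradiol.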
# [15] = CCTE_Deisenroth_AIME_96WELL_CTox_Active: Cytotoxicity Assessment (CTOX) in CCTE's 96-well Estrogen Receptor Transactivation Assay with AIME metabolic competence (metabolism positive), Deisenroth Lab (AID 2284028; active = hit-call score of the fitted dose curve at least 0.9, where 1 is the maximum)
# Method in brief: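 Cytotoxicity in VM7Luc4E2 breast cells after 24 h exposure to medium from a 2 h metabolic pre-incubation with induced rat hepatic S9 in alginate microspheres; fluorescent live-cell protease readout, 10-point series 0.002–200 uM, n=4.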
# Chain of Estrogen receptor (Homo sapiens) (P03372 whole entry, looked up): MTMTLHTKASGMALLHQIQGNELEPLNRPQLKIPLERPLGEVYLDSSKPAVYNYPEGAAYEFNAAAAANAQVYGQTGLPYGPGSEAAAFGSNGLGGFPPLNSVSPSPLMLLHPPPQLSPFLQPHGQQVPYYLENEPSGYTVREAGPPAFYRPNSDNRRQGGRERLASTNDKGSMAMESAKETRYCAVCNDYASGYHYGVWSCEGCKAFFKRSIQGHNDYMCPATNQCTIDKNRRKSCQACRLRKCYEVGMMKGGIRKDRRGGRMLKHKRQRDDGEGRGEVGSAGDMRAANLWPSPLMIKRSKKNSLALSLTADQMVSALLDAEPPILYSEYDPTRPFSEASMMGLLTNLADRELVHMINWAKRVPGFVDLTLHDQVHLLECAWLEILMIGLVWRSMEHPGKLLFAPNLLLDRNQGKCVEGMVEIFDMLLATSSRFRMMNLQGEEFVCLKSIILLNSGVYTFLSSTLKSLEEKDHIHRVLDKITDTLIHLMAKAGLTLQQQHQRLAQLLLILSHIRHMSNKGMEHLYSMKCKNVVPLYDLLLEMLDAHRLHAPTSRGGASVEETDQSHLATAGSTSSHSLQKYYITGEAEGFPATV
smiles,measurement,setting,value
NC(=Nc1ccccc1)Nc1ccccc1,AC50,[1],1.53 µM (active)
same,outcome,[2],inactive
same,outcome,[3],inactive
same,AC50,[4],1.27 µM (active)
same,AC50,[5],29.5 µM (active)
same,outcome,[6],inactive
same,outcome,[7],inactive
same,outcome,[8],inactive
same,outcome,[9],inactive
same,AC50,[10],20 µM (active)
same,outcome,[11],inactive
CCN(CC)CCOc1ccc(C(=C(Cl)c2ccccc2)c2ccccc2)cc1,AC50,[1],2.68 µM (active)
same,outcome,[2],inactive
same,outcome,[3],inactive
same,outcome,[4],inactive
same,AC50,[5],20 µM (active)
same,AC50,[6],29.1 µM (active)
same,outcome,[7],inactive
same,outcome,[8],inactive
same,outcome,[9],inactive
same,outcome,[10],inactive
same,outcome,[11],inactive
CCCC(=O)O,outcome,[1],inactive
same,outcome,[2],inactive
same,outcome,[3],inactive
same,outcome,[4],inactive
same,outcome,[5],inactive
same,outcome,[6],inactive
same,outcome,[7],inactive
same,outcome,[8],inactive
same,outcome,[9],inactive
same,outcome,[10],inactive
same,outcome,[11],inactive
Nc1nc(=S)c2[nH]cnc2[nH]1,outcome,[1],inactive
same,outcome,[2],inactive
same,AC50,[3],20 µM (active)
same,outcome,[4],inactive
same,AC50,[5],5.71 µM (active)
same,outcome,[6],inactive
same,outcome,[7],inactive
same,outcome,[8],inactive
same,outcome,[9],inactive
same,AC50,[10],32.2 µM (active)
same,AC50,[11],3.98 µM (active)
same,outcome,[12],inactive
Cc1ccc(C(C)(C)C)c(O)c1,outcome,[1],inactive
same,outcome,[2],inactive
same,outcome,[3],inactive
same,outcome,[4],inactive
same,AC50,[5],29.9 µM (active)
same,outcome,[6],inactive
same,outcome,[7],inactive
same,outcome,[8],inactive
same,outcome,[9],inactive
same,AC50,[10],11.8 µM (active)
same,outcome,[11],inactive
same,outcome,[13],inactive
same,outcome,[12],inactive
same,outcome,[14],inactive
C/C=C/c1ccc(OC)cc1,outcome,[1],inactive
same,outcome,[2],inactive
same,outcome,[3],inactive
same,outcome,[4],inactive
same,outcome,[5],inactive
same,outcome,[6],inactive
same,outcome,[7],inactive
same,outcome,[8],inactive
same,outcome,[9],inactive
same,outcome,[10],inactive
same,outcome,[11],inactive
same,outcome,[12],inactive
CC(C)NCC(O)c1ccc(O)c(O)c1 (stereo not drawn),outcome,[1],inactive
same,outcome,[2],inactive
same,outcome,[3],inactive
same,outcome,[4],inactive
same,outcome,[5],inactive
same,outcome,[6],inactive
same,outcome,[7],inactive
same,outcome,[8],inactive
same,outcome,[9],inactive
same,outcome,[10],inactive
same,outcome,[11],inactive
same,AC50,[12],106 µM (active)
CC(N)=O,outcome,[1],inactive
same,outcome,[2],inactive
same,outcome,[3],inactive
same,outcome,[4],inactive
same,outcome,[5],inactive
same,outcome,[6],inactive
same,outcome,[7],inactive
same,outcome,[8],inactive
same,outcome,[9],inactive
same,outcome,[10],inactive
same,outcome,[11],inactive
Cc1ccc(-c2cc(C(F)(F)F)nn2-c2ccc(S(N)(=O)=O)cc2)cc1,AC50,[1],6.46 µM (active)
same,outcome,[2],inactive
same,outcome,[3],inactive
same,AC50,[4],5 µM (active)
same,AC50,[5],20 µM (active)
same,outcome,[6],inactive
same,outcome,[7],inactive
same,outcome,[8],inactive
same,outcome,[9],inactive
same,AC50,[10],20 µM (active)
same,outcome,[11],inactive
OCC(CO)n1cnc(-c2ccc(F)cc2)c1-c1ccnc(Oc2ccccc2)n1,outcome,[1],inactive
same,outcome,[2],inactive
same,outcome,[3],inactive
same,outcome,[4],inactive
same,outcome,[5],inactive
same,outcome,[6],inactive
same,outcome,[7],inactive
same,outcome,[8],inactive
same,AC50,[9],3.9 µM (active)
same,outcome,[10],inactive
same,outcome,[11],inactive
Cc1cc(Cc2ccc(N)c(C)c2)ccc1N,outcome,[1],inactive
same,outcome,[2],inactive
same,AC50,[3],30 µM (active)
same,AC50,[4],35.7 µM (active)
same,AC50,[5],30 µM (active)
same,outcome,[6],inactive
same,AC50,[7],20 µM (active)
same,AC50,[8],29.6 µM (active)
same,outcome,[9],inactive
same,AC50,[10],26 µM (active)
same,AC50,[11],20 µM (active)
CCCCC(CC)COP(=O)(OCC(CC)CCCC)OCC(CC)CCCC (stereo not drawn),outcome,[1],inactive
same,outcome,[2],inactive
same,outcome,[3],inactive
same,outcome,[4],inactive
same,outcome,[5],inactive
same,outcome,[6],inactive
same,outcome,[7],inactive
same,outcome,[8],inactive
same,outcome,[9],inactive
same,outcome,[10],inactive
same,outcome,[11],inactive
CC1(C)C(=O)NC(=O)N1CO,outcome,[13],inactive
same,outcome,[12],inactive
same,outcome,[14],inactive
NC=O,outcome,[12],inactive
CC(C)c1cccc(C(C)C)c1,outcome,[13],inactive
same,outcome,[12],inactive
same,outcome,[14],inactive
CN(C)CCCN(C)CCCN(C)C,outcome,[13],inactive
same,outcome,[12],inactive
same,outcome,[14],inactive
O=C(O)c1[nH]n(-c2ccc(S(=O)(=O)O)cc2)c(=O)c1N=Nc1ccc(S(=O)(=O)O)cc1,outcome,[13],inactive
same,AC50,[12],100 µM (active)
same,outcome,[14],inactive
CCCCCCCC(=O)OC,outcome,[13],inactive
same,outcome,[12],inactive
same,outcome,[14],inactive
O=[Si]=O,outcome,[13],inactive
same,outcome,[12],inactive
same,outcome,[14],inactive
CCCCCCCCCCCCCCCCO,outcome,[13],inactive
same,outcome,[12],inactive
same,outcome,[14],inactive
CCCCCCC(CCCCCCCCCCC(=O)OCC(COC(C)=O)OC(C)=O)OC(C)=O (stereo not drawn),outcome,[13],inactive
same,outcome,[14],inactive
S=c1[nH]c2ccccc2s1,outcome,[15],inactive
CC(=O)O,outcome,[12],inactive
CC(C)OC(=O)C(C)(C)Oc1ccc(C(=O)c2ccc(Cl)cc2)cc1,outcome,[13],inactive
same,outcome,[12],inactive
same,outcome,[14],inactive
Oc1ccccc1O,AC50,[12],100 µM (active)
O=C1CCCCC1,outcome,[13],inactive
same,outcome,[12],inactive
same,outcome,[14],inactive
NC1CCCCC1,outcome,[13],inactive
same,outcome,[14],inactive
COC(=O)CCC(=O)OC,outcome,[13],inactive
same,outcome,[14],inactive
CCOCCOCCO,outcome,[12],inactive
COC(=O)CCCC(=O)OC,outcome,[12],inactive
CC(C)(O)c1ccc(CNC(=O)c2cccnc2Oc2ccc(F)cc2)cc1,outcome,[12],inactive
